Among the data in PubChem BioAssay AID624267 (The Scripps Research Institute Molecular Screening Center, 2012) are inhibition values, retold here.

About 1,400 (0.39%) of roughly 360,000 compounds were called active. The full list was thinned out, with actives kept by preference. Unmarked numbers belong to inactive results. Rule as the data show it: active = inhibition above about 21%; inactive = the rest.

Receptor-interacting serine/threonine-protein kinase 2 (Homo sapiens), sequence (O43353 whole entry, looked up): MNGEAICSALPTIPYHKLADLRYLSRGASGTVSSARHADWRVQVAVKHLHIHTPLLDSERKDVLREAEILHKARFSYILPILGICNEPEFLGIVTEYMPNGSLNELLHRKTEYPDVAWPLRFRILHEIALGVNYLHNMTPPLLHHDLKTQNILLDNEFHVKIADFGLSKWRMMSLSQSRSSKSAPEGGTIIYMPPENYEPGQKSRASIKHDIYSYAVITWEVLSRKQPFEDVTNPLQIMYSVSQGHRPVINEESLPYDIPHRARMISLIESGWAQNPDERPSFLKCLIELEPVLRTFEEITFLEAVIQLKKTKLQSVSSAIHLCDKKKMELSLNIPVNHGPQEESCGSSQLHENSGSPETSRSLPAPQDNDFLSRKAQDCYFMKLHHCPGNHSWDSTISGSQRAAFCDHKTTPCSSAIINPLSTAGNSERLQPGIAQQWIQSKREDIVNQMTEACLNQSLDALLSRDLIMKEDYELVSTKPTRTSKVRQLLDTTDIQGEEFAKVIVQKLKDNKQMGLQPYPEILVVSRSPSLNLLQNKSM

The test has as its target Receptor-interacting serine/threonine-protein kinase 2 (Homo sapiens) (UniProt O43353). Kind of test: inhibitors of RIPK2 association with NOD2 – fluorescence, CHO cells, BLA complementation, primary screen (AID 624267).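 Also: 0% = vehicle only and 100% = reference blocker.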 The note with it: CHO BLA complementation NOD2-RIPK2, CCF4 ratio; at 4.98 µM; stronger effect = higher value.
The term inhibition denotes the change of the read-out against control, counted positive when it falls. As to `O=C1CC(C(F)(F)C(F)(F)C(F)(F)C(F)(F)F)=Nc2ccccc2N1`, the inhibition was 24.9% (active). Under `COc1ccccc1C(=O)Nc1nc2nc(-c3ccccc3)cc(=O)n2[nH]1` stands -2.48%; under `COc1ccc(CN2CCCCC2C)cc1OC` (centres undefined), -10.3%.

As for `CS(=O)(=O)N(CC(=O)N1CCCC1)Cc1ccccc1`, the inhibition is 3.45%. On to `O=[N+]([O-])c1ccc(CN2CC(N3CC=CC3)CS2(=O)=O)cc1` (centres undefined), for which the inhibition is -11%. Under `COc1ccccc1CSc1ncc(-c2ccc([N+](=O)[O-])cc2)[nH]1` stands 29.2% (active). In the case of `CC(C)(C)c1ccc(CCC2OCC(CN3CCOCC3)O2)cc1` (centres undefined), the inhibition is -4.96%. Under `O=C1/C(=C/c2cccs2)CCC1C1CCCC1` (centres undefined) stands -6.88%. In the case of `C[C@H]1CN([C@@H](C)CO)C(=O)c2cc(Br)cnc2O[C@H]1CN(C)S(=O)(=O)c1cccs1`, the inhibition was -2.32%. Regarding `Brc1ccc(C2=CC(c3ccco3)n3ncnc3N2)cc1` (centres undefined), the inhibition is 24.6% (active). As to `CCc1nnc(NC(=O)CSc2nc3c(c(=O)n2-c2ccccc2OC)SCC3)s1`, the inhibition is -4.66%. As for `Cc1cccc(N2Cc3ccccc3C2=NC(=O)c2ccc(Cl)nc2)c1`, the inhibition is 1.35%.

For the compound `Cc1nn(C)c(C)c1C(C)NC(=O)c1ccc(OC2CCN(Cc3ccccn3)CC2)cc1` (centres undefined), the inhibition is -7.27%.

Take `Cc1c(-c2ccccc2)cn2c1-c1ccc(C)n1CC2`: the inhibition is -12.5%. `COc1ccc(-c2cnc(SCCNC(=O)c3ccc4c(c3)OCO4)[nH]2)cc1`: the inhibition is -2.11%.

Turning to `O=C(CSc1ncn[nH]1)Nc1nsc(-c2ccccc2)n1`, the inhibition was 1.03%. In the case of `CN1CCN(/N=C/c2ccc(-c3ccc([N+](=O)[O-])cc3)o2)CC1`, the inhibition was 21.4% (active).

On to `CC(=O)Nc1ccc(NC(=O)C(C)OC(=O)c2ccccc2C(=O)c2ccc(Cl)c([N+](=O)[O-])c2)cc1` (centres undefined), for which the inhibition was 3.48%. With `C=CCn1c(-c2ccccc2OCC)n[nH]c1=S`, the inhibition is 0.62%. Under `COC(=O)Cc1cc(=O)oc2c(C)c(O)ccc12` stands 33.2% (active). On to `Cc1ncoc1C(=O)N1CCCC(C(=O)c2ccc3c4c(cccc24)CC3)C1` (centres undefined), for which the inhibition is 1.4%. The result for `O=C(Oc1ccccc1Cl)c1ccc(N2CCOCC2)c([N+](=O)[O-])c1` reads 1.05%. The result for `CCOc1ccc(CN2CCC(n3nccc3NC(=O)C3CC3)CC2)cc1CO` reads -4.91%; that for `COc1cccc(CNC(=O)COC(=O)CN2C(=O)NC3(CCCCC3C)C2=O)c1` (centres undefined), -6.08%; that for `FC(F)(F)C1CCCN(c2nsc3ccccc23)C1` (centres undefined), 31% (active).

`Cc1ccc(NC(=O)Cn2sc3ccccc3c2=O)cc1`: the inhibition is 22.1% (active). Under `COCCCNC(=S)N1CCCC(c2nc3cc(C)c(C)cc3[nH]2)C1` (centres undefined) stands -3.68%; under `COc1ccc2ccccc2c1CNCc1ccccn1`, -4.61%. The result for `COc1ccc(C(CNC(=O)COc2ccc([N+](=O)[O-])cc2)N2CCCCC2)cc1` (centres undefined) reads 0.77%. As for `COc1ccc(OC)c(N=Cc2c(O)[nH]c3ccccc23)c1`, the inhibition is 68.3% (active). On to `COc1ccc(C(C)=O)cc1CN1C(=O)NC2(CCCCC2C)C1=O` (centres undefined), for which the inhibition was -6.26%. As to `c1csc(-c2nnc(COc3ncnc4sccc34)o2)c1`, the inhibition is 2.97%.

In the case of `Cc1ccc(C(=O)N2CCC(n3nccc3NC(=O)Nc3cccc(F)c3)CC2)cn1`, the inhibition was -2.88%.

Consider `Cc1ccnc(NC(=O)CCC(=O)N(CC(=O)NCCc2ccccc2)Cc2cccs2)c1`, for which the inhibition was 0.75%. In the case of `COc1ccc(NC(=O)/C(Cl)=C(/Cl)S(=O)Cc2ccc(C)cc2)cn1` (centres undefined), the inhibition was 95.1% (active). Under `C=CCNC(=O)COC(=O)c1ccccc1C(=O)N(C)C1CCCCC1` stands -6.21%; under `CCOC(=O)c1c(NC(=O)C2CCN(S(=O)(=O)c3ccc(Cl)cc3)CC2)sc2c1CCCC2`, 4.57%. For the compound `COc1ccc(C2CC(c3cccs3)=NN2c2nc(C)c(C(C)=O)s2)cc1OC` (centres undefined), the inhibition was 6.76%.

For the compound `C=CC(COCc1ccccc1)N(Cc1ccccc1)S(=O)(=O)c1ccccc1Br` (centres undefined), the inhibition is 0.84%.

Regarding `Cc1ccc(C(=O)CN2C(=O)NC3(CCOc4ccccc43)C2=O)s1` (centres undefined), the inhibition is -4.27%. Under `O=C1/C(=C\c2ccc([N+](=O)[O-])cc2)CS(=O)(=O)C/C1=C/c1ccc([N+](=O)[O-])cc1` stands 44.6% (active). In the case of `COc1ccc(C[C@H]2CN3C(=NC[C@H]3C)N2CCNC(=O)CCC2CCCCC2)cc1`, the inhibition is -3.4%. Under `CC(=O)c1cc(C#N)c(N2CC(C)OC(C)C2)nc1C` (centres undefined) stands 0.19%; under `COc1ccc(CNC(=O)CN2CCC(n3nnc4cc(F)ccc43)CC2)cc1`, -4.66%. Consider `O=C(CCN1C(=O)COc2ccccc21)NCCCN1CCN(c2ccc(F)cc2)CC1`, for which the inhibition was -5.53%.

Regarding `Cc1cccc(C)c1NC(=O)CCS(=O)(=O)c1cccc2nsnc12`, the inhibition was 7.27%. The result for `CCc1nc2ccc(C(=O)NCc3ccc(OC)cc3)cn2c1N(CC)Cc1cccc(Br)c1` reads 6.44%; that for `CCc1ccccc1N(CC(=O)N1CCN(c2ccccc2F)CC1)S(C)(=O)=O`, -2.64%.

For `O=C(CN1CCOCC1)Nc1c2c(nc3c1CCC3)CCC2`, the inhibition is -11.5%.

With `O=C(CNC(=O)Cc1ccccc1)NCC(=O)OCC(=O)c1ccccc1Cl`, the inhibition was -8.44%. The result for `O=C(Cc1cccs1)Nc1ccc([N+](=O)[O-])cc1` reads 3.09%; that for `CCc1ccc(OC2(C)CCN(CCOc3ccc(C)cc3)C2)cc1` (centres undefined), 0.79%; that for `NC(Cc1ccccc1)c1csc(Nc2cc(Oc3ccccc3)ncn2)n1` (centres undefined), -5.36%. Under `O=C(Cc1csc(Nc2nc(=S)[nH]c3ccccc23)n1)NCCCN1CCN(c2cccc(Cl)c2)CC1` stands 38.1% (active).
